Screens from PubChem BioAssay.
OPRM1-OPRD1 inv: inverse agonist of human OPRM1-OPRD1 heterodimerization; inhibition, % at 9.3 µM; 0.21% of 340,000 active; cell-based MOR-DOR heterodimer luminescence, inverse agonism; P35372+P41143; in the data active means inhibition above about 22%, passing the limit was not always enough
OPRM1-OPRD1 ag: OPRM1-OPRD1 heterodimerization agonism. 0.3% of 340,000 active. P35372+P41143. AID 504326. cells, luminescence. activation, % at 9.3 µM; in the data active means activation above about 18%
HTR5A inv ctr: counter-screen for OPRM1-OPRD1 inverse agonists: human HTR5A inverse agonism; HTR5A cell line, luminescence; P47898; 0.083% of 340,000 active; inhibition, % at 9.3 µM; in the data active means inhibition mostly above about 23%, no sharp cut-off; inactive means mostly below about 18%
Target sequence (P47898 whole entry, looked up): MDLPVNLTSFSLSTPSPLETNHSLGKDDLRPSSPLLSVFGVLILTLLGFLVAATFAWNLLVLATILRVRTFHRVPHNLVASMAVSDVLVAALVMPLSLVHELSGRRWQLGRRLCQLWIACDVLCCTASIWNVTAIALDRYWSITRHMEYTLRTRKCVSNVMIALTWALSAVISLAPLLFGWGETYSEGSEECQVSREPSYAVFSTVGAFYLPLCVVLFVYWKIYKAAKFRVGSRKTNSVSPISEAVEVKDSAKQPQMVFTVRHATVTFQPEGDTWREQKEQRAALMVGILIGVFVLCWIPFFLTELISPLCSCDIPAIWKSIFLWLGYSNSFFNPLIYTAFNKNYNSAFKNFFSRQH
HTR5A ag: HTR5A agonism, opioid heterodimer counter-screen. activation, % at 9.3 µM. P47898. 0.61% of 340,000 active. HTR5A agonist assay, luminescence, cell-based; in the data active means activation mostly above about 9.5%, no sharp cut-off; inactive means mostly below about 7.6%
MOR-DOR inv conf: OPRM1-OPRD1 heterodimer inverse agonism, confirmation; shares compounds with OPRM1-OPRD1 inv; cells expressing OPRM1/OPRD1 heterodimer, luminescence; inhibition, % at 9.3 µM; 20% of 580 active; AID 504900; in the data active means inhibition above about 32%
HTR5A inv ctr2: inverse agonist of human HTR5A in OPRM1-OPRD1 counter-screen. 580 tested, under 10 active. shares compounds with OPRM1-OPRD1 inv. inhibition, % at 9.3 µM. AID 504914. HTR5A-expressing cells, luminescence, inverse agonism; call rule not given here
A number is an active result; - = inactive; . = no result given. Shown are actives, neighbours in structure and some others; about 1.1% of the full set was active somewhere.

SMILES	OPRM1-OPRD1 inv	OPRM1-OPRD1 ag	HTR5A inv ctr	HTR5A ag	MOR-DOR inv conf	HTR5A inv ctr2
CC(=O)Nc1ccc(C(=O)OCC(=O)c2ccc(S(=O)(=O)N3CCCCC3)cc2)cc1	-	-	-	-	.	.
O=C1C(NS(=O)(=O)c2cccs2)=C(N2CCOCC2)C(=O)c2ccccc21	41	-	-	-	-	-
O=C(Cc1ccccc1)NCC(=O)OCC(=O)c1cccc([N+](=O)[O-])c1	64	-	-	-	58	-
Cc1nn(CCC(=O)NNC(=S)NCC(C)C)c(C)c1Br	75	-	-	-	-	-
COc1ccc(C2=NS(=O)(=O)N(C)C(C(=O)NC3CCCCC3)=C2)cc1OC	-	-	-	-	.	.
Cc1ccc(NS(=O)(=O)c2cccc(C(=O)Nc3cccnc3)c2)c(C)c1	-	-	-	-	.	.
CCCN(C1CCS(=O)(=O)C1)S(=O)(=O)c1cc(OC)ccc1OC (stereo not given)	-	-	-	-	.	.
Cc1ccccc1NC(=O)CCC(=O)OCC(=O)c1cccc([N+](=O)[O-])c1	60	-	-	-	-	-
CCCN(CCC)c1nc(-c2ccccn2)nc2ccccc12	39	-	-	-	-	-
CCOCCCNC(=S)NNC(=O)CCn1nc(C)c(Br)c1C	45	-	-	-	-	-
O=C(c1ccco1)C(O)c1ccco1 (stereo not given)	70	-	35	-	-	-
Cn1c(NNC(=O)c2cccc3ccccc23)cc(=O)n(C)c1=O	23	-	-	-	-	-
COc1ccc(CNC(=O)C(c2ccncc2)N(C(=O)Cc2cccs2)c2ccccc2)cc1 (stereo not given)	-	-	-	-	.	.
Cn1nc(CC#N)c2c(=N)n(N)cnc21	-	-	-	-	.	.
CCc1ccccc1NC(=O)CN1CCN(CC(=O)NCc2ccc(Cl)cc2)CC1	-	-	-	-	.	.
Cc1nc(SCc2nc3ccc([N+](=O)[O-])cc3[nH]2)c2oc3ccccc3c2n1	-	-	-	-	.	.
Cc1ccc(NC(=S)NNC(=S)Nc2cccc(C(F)(F)F)c2)cc1	-	-	-	-	.	.
NC(N)=N/N=C/c1cc([N+](=O)[O-])ccc1O	-	-	-	-	.	.
C=CCOc1ccc(C=CC(=O)c2c(O)c(OC)c(OC)c(OC)c2OC)cc1	-	-	-	-	.	.
CC(C)c1ccc(NC(=O)C2CCCCN2S(=O)(=O)c2ccccc2)cc1 (stereo not given)	-	-	-	-	.	.
CC1(C)C(c2ccccc2)=NC(c2ccc(Br)cc2)N1O (stereo not given)	46	-	-	-	-	-
C[C@H](NC(=O)COc1ccccc1)C(=O)OCC(=O)c1cc2ccccc2o1	80	-	33	-	-	-
O=C(CSc1nc2c([nH]c3ccccc32)c(=O)n1-c1ccccc1)NCC1CCCO1 (stereo not given)	51	-	-	-	-	-
O=C1c2ccccc2-c2nccnc21	80	-	39	-	87	-
CCN1C(=O)C(O)(C2COC(C)(C)CC2=O)c2cc(Br)ccc21 (stereo not given)	56	-	-	-	-	-
SMILES	OPRM1-OPRD1 inv	OPRM1-OPRD1 ag	HTR5A inv ctr	HTR5A ag	MOR-DOR inv conf	HTR5A inv ctr2
Cc1c(C(=O)N(Cc2ccccc2)C2CCS(=O)(=O)C2)oc2ccccc12 (stereo not given)	-	-	-	-	.	.
COc1cc(-n2nc(C)c3c2OC(N)=C(C#N)C3c2ccccc2)c(Cl)c(Br)c1O (stereo not given)	34	-	-	-	-	-
Cc1cnn(CCC(=O)NNC(=S)Nc2ccc(F)cc2)c1	31	-	-	-	40	-
CC(C)(C)C(=O)NC(=S)NNC(=O)c1ccc(Cl)cc1Cl	39	-	-	-	-	-
O=C1COc2ccc(S(=O)(=O)N3CCC(C(=O)NCc4ccc(F)cc4)CC3)cc2N1	-	-	-	-	.	.
COc1ccc(Cl)cc1S(=O)(=O)N1CCCC1=O	-	-	-	-	.	.
Cc1ccc(CNC(=O)c2ccc(Cl)c(S(=O)(=O)N3CCCCC3)c2)cc1	-	-	-	-	.	.
O=C(N/N=C/c1cccc2cccnc12)c1ccccc1O	36	-	-	-	-	-
O=C(CCC(=O)OCC(=O)c1cccc([N+](=O)[O-])c1)Nc1cccc(Cl)c1Cl	69	-	-	-	64	-
CCN(CC)CC(=O)c1ccc(-c2ccccc2)cc1	54	-	-	-	-	-
CN1C(=O)C(O)(CC(=O)c2ccccc2O)c2cc(Br)ccc21 (stereo not given)	68	-	-	-	-	-
CN1CCN(c2ccc(NC(=O)c3ccc(Br)o3)cc2)CC1	-	-	-	-	.	.
COc1ccc(N(C(=O)c2snc(C(N)=O)c2N)C(C(=O)NC2CCCC2)c2cccs2)cc1OC (stereo not given)	-	-	-	-	.	.
O=C(CN1C(=O)C2C3CCC(C3)C2C1=O)OCC(=O)c1cccc([N+](=O)[O-])c1 (stereo not given)	85	-	35	-	-	-
C/C(=N/NS(=O)(=O)c1ccc(C)c(C)c1)c1c[nH]c2ccccc12	-	-	-	-	.	.
O=C(NCc1ccccc1CN1CCCC1)c1ccc(Cl)c(S(=O)(=O)N2CCCC2)c1	-	-	-	-	.	.
CC(C)N(C(=O)CSc1ccc(S(=O)(=O)N2CCCCC2)cn1)c1ccccc1	-	-	-	-	.	.
O=C(COC(=O)c1ccco1)c1ccc(S(=O)(=O)N2CCCCC2)cc1	53	-	-	-	-	-
O=C(CN1C(=O)c2ccccc2C1=O)NCC(=O)OCC(=O)c1cccc([N+](=O)[O-])c1	73	-	-	-	45	-
c1ccc(C2OC3c4cccc5cccc(c45)C3N2c2ccccc2)cc1 (stereo not given)	38	-	-	-	-	-
COC(=O)c1sc(NC(=O)c2c(C)noc2C)nc1C	-	-	-	-	.	.
O=S(=O)(NCCCCNS(=O)(=O)c1c(F)cccc1F)c1ccc2c(c1)OCCO2	-	-	-	-	.	.
COc1ccc(CC(=O)OCC(=O)c2ccc(S(=O)(=O)N3CCCCC3)cc2)cc1	50	-	-	-	-	-
c1ccc(-c2nc(C3CCCCC3)c3sccc3n2)cc1	-	-	-	-	.	.
O=C(CNC(=O)Cc1cccc2ccccc12)NCc1ccc(F)cc1	-	-	-	-	.	.
SMILES	OPRM1-OPRD1 inv	OPRM1-OPRD1 ag	HTR5A inv ctr	HTR5A ag	MOR-DOR inv conf	HTR5A inv ctr2
CCCCC(=O)NC(=S)NNC(=O)CCc1ccccc1	39	-	-	-	-	-
Cc1cccc2nc3c(nc12)-c1ccccc1C3=O	40	-	-	-	-	-
COc1ccc(NC(=O)c2nc(S(=O)(=O)Cc3cccc(C)c3)ncc2Cl)c(OC)c1	35	-	-	-	-	-
CCC1=NC(c2ccc(Br)cc2)N(O)C1(C)C (stereo not given)	33	-	-	-	-	-
Cc1ccc(C(=O)NCC(=O)N/N=C/c2cccs2)cc1C	-	-	-	-	.	.
COC(=O)CNc1nc(-c2cccnc2)nc2ccccc12	-	-	-	-	.	.
CN1CCN(C2=C(NS(=O)(=O)c3cccs3)C(=O)c3ccccc3C2=O)CC1	-	-	-	-	.	.
